According to PubChem BioAssay AID1049 (The Scripps Research Institute Molecular Screening Center, 2008):
Screen size: about 200,000 compounds; about 780 (0.39%) were called active. Rule as the data show it: active = TR-FRET ratio above about 2000; inactive = the rest. Shown is part of a subset that was picked to be rich in actives.

Test: detection-format interference in TR-FRET ratio – biochemical, artefact control for PPARgamma SRC-2 agonist project, primary screen (AID 1049)
Details: TR-FRET artefact counter-screen; at 8 µM; stronger effect = higher value

Structure (SMILES)	TR-FRET ratio
CCc1ccc(CN(C)Cc2nc(Cc3ccccc3)no2)nc1	1650 (inactive)
CCOC(=O)c1sc(NC(=O)CSc2n[nH]c(CC)n2)nc1C	1730 (inactive)
Cc1cc(N2C(=O)C(=O)/C(=C(/O)c3ccc(Cl)cc3)C2c2cccc(Br)c2)no1 (centres undefined)	1980 (active)
CN(C)c1ccc(N/C=C/C(=O)C(F)(F)F)cc1	2200 (active)
CC(C)(C)N(CC#CCC(O)(c1ccccc1)C1CCCC1)CCO (centres undefined)	1230 (inactive)
O=C(Nc1c2c(nc3ccccc13)CCCC2)c1ccccc1Br	1590 (inactive)
COc1cc2c(cc1OC)C(C(C)C)=NC(C)(C)C2	1430 (inactive)
CC(O)c1cccc(NC(=O)Cc2cccc3ccccc23)c1 (centres undefined)	1490 (inactive)
CCN(CC)C(=O)C(=O)Nc1cccc(Br)c1	1590 (inactive)
COc1ccc(C2C(C#N)=C(N)N(c3ncn[nH]3)C3=C2C(=O)CCC3)cc1 (centres undefined)	1620 (inactive)
CC(C)NC(=O)CSc1ccccc1C(=O)NCc1ccc2c(c1)OCO2	1420 (inactive)
CC(=O)N1c2ccccc2N(Cc2ccc([N+](=O)[O-])cc2)C(=O)C1(C)C	1510 (inactive)
CCOC(=O)N1CCC(NC(=O)COc2cc(=O)n(C)c3ccccc23)CC1	1480 (inactive)
Nc1c(NCCc2ccccc2)c2ccccc2oc1=O	1500 (inactive)
C=CCn1c(-c2sc(-c3ccccc3)nc2C)n[nH]c1=S	1590 (inactive)
CCOC(=O)C1CCN(C(=O)Cn2cc(C#N)c3ccccc32)CC1	1470 (inactive)
O=C(c1ccc2ccccc2n1)N1CCN(c2ccccc2Cl)CC1	1700 (inactive)
C/C=C(\C)C(=O)NCCN1C2=NC[C@H](Cc3ccc(O)cc3)N2C[C@@H]1Cc1ccc(OC)cc1	1390 (inactive)
COc1ccc(-c2nnco2)cc1OC	1520 (inactive)
Cc1cccc(N2CCN(C(=O)c3cccc(S(=O)(=O)N4CCc5ccccc5C4)c3)CC2C)c1 (centres undefined)	1420 (inactive)

Structure (SMILES)	TR-FRET ratio
Cc1cc(OCCN2CCCC2)cc(C(C)C)c1	1530 (inactive)
O=C(O)Cc1sc(-c2ccc(C(=O)O)cc2)nc1-c1ccccc1	1800 (inactive)
COc1cc(C2C(C(=O)c3ccc(C)o3)=C(O)C(=O)N2CCc2ccccc2)ccc1O (centres undefined)	1530 (inactive)
CCOc1ccc(C(=O)Nc2cccc(-c3ccc4nncn4n3)c2)cc1	1400 (inactive)
CCOc1ccc(N2C(=O)Nc3ccccc3C2(O)C(=O)NCc2ccco2)cc1 (centres undefined)	1700 (inactive)
C/C(N)=C(/C#N)C(=O)COC(=O)c1cc(-c2ccccc2)nc2ccc(Br)cc12	1540 (inactive)
O=C(c1ccccc1Cl)N(Cc1ccccc1F)N1C(=O)CCCC1=O	1650 (inactive)
Cc1cccc2cc(C#N)c(N3CCCC3)nc12	1510 (inactive)
Cc1ccc(-c2csc(SCC(=O)Nc3cc(C)on3)n2)cc1	1440 (inactive)
Cc1cccc2cc(CN(Cc3ccc4c(c3)OCO4)Cc3nnnn3C3CCCC3)c(=O)[nH]c12	2020 (active)
CCN(CC)S(=O)(=O)c1ccc(N(C)Cc2cccc(OC)c2OC)nc1	1770 (inactive)
O=C(COC(=O)/C=C/c1cccc(Cl)c1)NCCc1ccccc1	1440 (inactive)
COc1cc(NC(=O)COC(=O)CSc2ccc3ccccc3c2)c(C)cc1[N+](=O)[O-]	1450 (inactive)
CCn1c(=O)cc(SCC(=O)NCc2ccc3c(c2)OCO3)c2ccccc21	2130 (active)
COC(=O)c1ccc(-c2noc(CN(Cc3ccccn3)CC3CCCO3)n2)cc1 (centres undefined)	1700 (inactive)
Cc1ccc(-c2cc(C(=O)NCc3cn(C)nc3C)c3cc(Br)ccc3n2)cc1	2980 (active)
COc1ccc(C2=NN(c3nc4ccccc4s3)C(=O)C2)cc1	1550 (inactive)
O=C(Nc1cccc(O)c1)c1ccc(C(=O)c2ccccc2)o1	1480 (inactive)
Cn1c(=O)cc(SCC(=O)N2CCCC2)c2cc(Cl)ccc21	2940 (active)
Cc1ccc(C)c(-n2cc(CN3CCN(C(=O)c4ncn[nH]4)CC3)c(-c3ccccc3)n2)c1	1390 (inactive)

Structure (SMILES)	TR-FRET ratio
Brc1ccc(C2CC(c3ccccc3)=Nc3ccccc3N2)cc1 (centres undefined)	1550 (inactive)
COc1ccc(OC)c(Cc2nnc(CCC(=O)NC3CCCC3)o2)c1	1590 (inactive)
COC(=O)CN1C(=O)N/C(=C/c2ccc(OC)c(C)c2OC)C1=O	1240 (inactive)
CCN(CCCNC(=O)CSc1cc(=O)n(C)c2cc(Cl)ccc12)Cc1ccccc1	2600 (active)
Cc1ccc(CN2CCN(Cc3ccc(OCCO)cc3)CC2CCO)o1 (centres undefined)	1600 (inactive)
CCOC(=O)c1c(NC(=O)CNC2CCCc3ccccc32)sc(C(N)=O)c1C (centres undefined)	2030 (active)
CCN(C(=O)COC(=O)c1c(NC(C)=O)sc(C)c1C)C1CCS(=O)(=O)C1 (centres undefined)	1610 (inactive)
CN(C)C(=O)c1ccc2c(c1)C1C3CCC(C3)C1C(c1ccccc1)N2 (centres undefined)	1630 (inactive)
Cc1nc(-c2ccccc2)sc1-c1nc(-c2ccccc2)ncc1S(=O)(=O)c1ccccc1	1980 (active)
Cc1c(Cc2ccccc2)c(=O)oc2cc(OCC(N)=O)ccc12	1400 (inactive)
COc1ccc(Cl)cc1C(=O)NCc1cn(C)nc1C	1670 (inactive)
Cc1nnc(SCc2cccc(Cl)c2)n(N)c1=O	1460 (inactive)
Cc1ccc(C)c(Cn2cnc3c(oc4ccccc43)c2=O)c1	1620 (inactive)
COc1ccc(NC(=O)COC(=O)c2ccc(NS(=O)(=O)/C=C/c3ccccc3)cc2)cc1	1720 (inactive)
Cc1ccc2nc(-c3cccc(Br)c3)cc(C(=O)Nn3cnnc3)c2c1	1400 (inactive)
Cc1ccccc1-c1n[nH]c(=S)n1/N=C/c1ccc(-c2ccccc2Br)o1	2460 (active)
COc1ccc(Cc2nnc(NC(=O)Cc3cccs3)s2)cc1	1330 (inactive)
COc1ccc(-c2csc(Cc3nc(O)cs3)n2)cc1	1650 (inactive)
CN(C)/C=C(/C(=O)c1ccccc1)S(=O)(=O)c1ccc(Cl)cc1	1390 (inactive)
